Experimental data as given in PubChem BioAssay (NCI).
Several values for one entry are separate records, joined by “and”; a condition that tells them apart may be missing. Equal values may be shown once. The panel holds about 83,000 compounds, 20% with a hit somewhere; the sample as a whole holds those more often.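 The test compound was applied at a single concentration to cells in 96-well plates for 48 hours, and percent growth was recorded.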 A number with no mark means an inactive call. Activity calls are given as the source filed them. Rule for the calls: active = growth percent below 10; inactive = the rest.

system: MDA-MB-468 breast; test: NCI-60 one-dose screen, 48 h (100 = growth as untreated, 0 = no growth, -100 = all killed); details: 10 µM unless noted

Structure (SMILES)	growth
c1ccc(-c2nc(N3CCNCC3)c3oc(-c4ccccc4)nc3n2)cc1	-74% (active)
CCOc1ccc(/C=C/C(=O)c2ccccc2)cc1	68.2%
COc1ccc(/C(C)=C(\c2ccc(OCCN3CCOCC3)cc2)c2ccc(OC(=O)C3CCCCC3)cc2)cc1	116%
CCc1ccc(Cc2cnc(NC(=O)c3cc(C)oc3C)s2)cc1	9.5% (active)
CSc1ccc(N(C)c2nc(C)nc3c2CCC3)cc1	46.8%
CN(C)CCCn1c(=O)c2ccccc2c2ccccc21	66%
CN([O-])c1nc(N(C)[O-])nc(N2CCOCC2)n1.CN([O-])c1nc(N(C)[OH2+])nc(N2CCOCC2)n1.[Fe+3]	-52.3% [100 µM] (active)
CCNCCNc1cc(-c2ccc(C(F)(F)F)cc2)c(C#N)c2nc3cc(Cl)c(Cl)cc3n12	-82% (active)
Cc1ccccc1C1N=C2Oc3ccccc3C=C2C(=O)N1 (stereo not given)	21.8%
COc1ccc(C(=O)c2cc(OC)c(OC)c(OC)c2)cc1OC(=O)C(Cl)(Cl)Cl	35.8%
COc1ccc(Oc2nc(Nc3ccc(N4CCCCC4)nc3)ncc2NC(=O)c2cc(OC)cc(OC)c2)cc1	23.4%
O=C1c2ccccc2C(=O)c2c1ccc1[nH]c(CCl)nc21	-28.6% (active)
O=[N+]([O-])c1cccc(-c2ncc(-c3ccc(Cl)cc3Cl)[nH]2)c1	47.6%
COc1ccc(Cl)c([N+](=O)[O-])c1	99.9%
O=C(NO)c1ccc(Cn2c(=O)n(CCc3ccc(O)cc3)c(=O)c3ccccc32)cc1	29.8%
O=C(OC1CCCC1)c1ccccc1Cl	132%
CNC(=O)c1cc(Oc2ccc(NC(=O)Nc3ccc(Cl)c(C(F)(F)F)c3)c(F)c2)ccn1	-49.1% (active)
CC(=O)Nc1c(Cl)cc(Cl)c2c1Cc1cc([N+](=O)[O-])ccc1-2	94.9%
CNCc1ccccc1CN(CC(=O)Nc1ccc2c(c1)CC1(C2)C(=O)Nc2ncccc21)C(=O)C(C)(C)C (stereo not given)	107%
N#Cc1c(-c2ccccc2)cc(-c2ccccc2)n(CCCC(=O)O)c1=O	-27.1% (active)

Structure (SMILES)	growth
COc1ccc(/C(=C\c2cc(OC)c(OC)c(OC)c2)C(=O)N2CCNCC2)cc1	94.3%
CN1CCN(c2ccc3nc4c(nc3c2C(F)(F)F)C(=O)c2ncccc2C4=O)CC1	-62.4% (active)
O=c1c2sc3ncc(Br)cc3c2ncn1-c1cccc(Cl)c1	89.8%
COc1ccc(NC(=O)CSc2nnc(-c3ccc4nc(-c5ccccc5)[nH]c4c3)o2)cc1	95.5%
NCCCNc1nc2ccccc2c2c(=O)c3cccc(Cl)c3sc12	-80.2% (active)
CCCCC(CCCCCC(CCCC)NCc1ccc2c(c1)OCO2)NCc1ccc2c(c1)OCO2 (stereo not given)	-90.7% (active)
COc1cccc(-c2nc3occn3c2-c2ccnc(NCCNS(=O)(=O)c3ccc(C(F)(F)F)cc3)n2)c1	77.4%
C[C@@H](Oc1cc(-c2cnn(C3CCNCC3)c2)cnc1N)c1c(Cl)ccc(F)c1Cl	-79.8% (active)
COc1cc(-c2cc(/C=C/C(=O)c3ccc(Cl)c(Cl)c3)[nH]n2)cc(OC)c1OC	7.24% (active)
Oc1cccc(Nc2nc(-c3ccccn3)cs2)c1	110%
O=C(CSc1nnc(-c2ccc(Cl)cc2)n1-c1ccccc1)Nc1ccc(Br)cc1	59.1%
COc1ccc(C(=O)C2OC3=C(C(=O)CC(C)(C)C3)C2c2cccc(Oc3ccccc3)c2)cc1 (stereo not given)	94.3%
CCCN(CCC)CN(CCC)CCC	106%
COc1ccc(-c2[nH]ncc2Nc2cc(OC)c(OC)c(OC)c2)cc1	21.7%
c1ccn2nnnc2c1	107%
Cc1ccc(O)c(NC(=O)c2ccc(CNc3ccnc(C(F)(F)F)c3)cc2)c1	76.4%
CN1CCN(Cc2occc(=O)c2O)CCN(C)CCN(Cc2occc(=O)c2O)CC1	111% and 87.9%
CC(NC(=O)CCl)c1ccccc1 (stereo not given)	89%
CC1(C)C2=C(C(=O)N1Cc1ccccc1)C(c1ccco1)N(C(=O)C1CCC1)CCN2 (stereo not given)	112%
CCCCCCCC(=O)SCC/C=C/[C@@H]1CC(=O)NCc2cccc(n2)CN(Cc2ccc3ccccc3c2)CC(=O)N[C@@H](C(C)C)C(=O)O1	7.6% (active)
